From PubChem
Shown are actives, neighbours in structure and some others; about 3.4% of the full set was active somewhere.
SMARCA2 activ: SMARCA2 (BRM) function activators, primary screen, cell-based, luminescence, high throughput; activation, % at 9.1 µM; 370,000 tested, 1% active; MG213 cells, MMTV-luciferase reporter, dexamethasone, overnight; in the data active = activation above about 7.8%
AI-2 QS mod: Vibrio harveyi AI-2 quorum sensing modulators, primary screen, JMH597 strain, luminescence/OD600 ratio | Vibrio harveyi JMH597 AI-2 luminescence/OD600 ratio, 9 h; stronger effect = lower value; strain lacks LuxN and CqsS sensors; 0 = neutral-control median | activity change, % at 7.5 µM | 300,000 tested, 0.4% active; in the data active = activity change below about -75%, passing the limit was not always enough;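 note: luminescence divided by OD600 gain over 9 h not by final OD600 alone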
FXN GAA850 act: FXN promoter activators, primary screen, cell-based, luciferase luminescence, HEK293 lucGAA850; HEK293 lucGAA850 FXN promoter luciferase reporter, 24 h; percent of 10 µM SAHA response; activation, % at 6 µM; 360,000 tested, 0.56% active; AID 540364, 2011;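 active = activation above the average of all compounds screened plus 3 SD, cutoff fixed separately per campaign, cut at about 7.5% in these data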
HSP90 inh: HSP90 inhibitors, primary screen, cell lysate, luminescence | Heat shock protein HSP 90 (rabbit reticulocyte lysate; luciferase refolding) | Rabbit reticulocyte lysate, luciferase refolding luminescence, 3 h | inhibition, % at 5.6 µM | 290,000 tested, 0.91% active;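 active = inhibition above the screen-wide mean plus 3 SD, computed separately per campaign, cut at about 16% in these data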;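 note: inhibitors lower the luminescence because luciferase stays unfolded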
HSF1 inh: HSF1 inhibitors in luciferase reporter cells, primary screen, cell-based, NIH3T3, luminescence. NIH3T3-HGL HSE-luciferase, MG132-induced, luminescence 8 h; stronger effect = lower value. activity change, negative = inhibition, % at 7.5 µM (by protocol). 300,000 tested, 0.77% active;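 active = more than half of replicate wells show activity change below -50%, luminescence cut by over half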;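 note: luciferase reports HSF-1 transcriptional activity via heat shock element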
PG9 Ab binder: binders of HIV-1 gp120 antibody PG9, primary screen, biochemical, TR-FRET | HIV-1 gp120 / PG9 antibody interaction | TR-FRET gp120-PG9 antibody binding | inhibition, % at 6.7 µM | 360,000 tested, 0.43% active | AID 624416, 2012; in the data active = inhibition above about 8.5%
GAA30 FXN cntr: GAA30 FXN promoter activators, confirmation, counter-screen for GAA850 frataxin promoter activator project, cell-based, luminescence, HEK293, lucGAA30, triplicate; shares compounds with FXN GAA850 act; AID 588350, 2011; HEK293 lucGAA30 FXN promoter luciferase, 24 h; DMSO = 0%, 5 µM ipriflavone = 100%; 1,900 tested, 66% active; activation, % at 6 µM;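 active = mean activation above the mean of solvent-only control wells plus 3 SD, cut at about 22% in these data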;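 note: counterscreen of GAA850 promoter hits where activity marks nonselective or luminescence artifacts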
GAA850 confirm: FXN GAA850 promoter activators in reporter cells, confirmation, cell-based, luminescence, HEK293 lucGAA850, triplicate | shares compounds with FXN GAA850 act | HEK293 lucGAA850 FXN promoter luciferase reporter, 24 h; 100% = activation by SAHA | activation, % at 6 µM | 1,900 tested, 86% active;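 active = mean activation above a set limit taken from the primary screen, cut at about 8% in these data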
A number is an active result; - = inactive; . = no result given.

SMILES	SMARCA2 activ	AI-2 QS mod	FXN GAA850 act	HSP90 inh	HSF1 inh	PG9 Ab binder	GAA30 FXN cntr	GAA850 confirm
Cc1ccc(Cl)cc1NC(=O)C(Cc1ccccc1)N1C(=O)C2C3CCC(C3)C2C1=O (stereo not drawn)	-	-	15	-	-	-	-	9.4
O=C1Nc2ccc(Br)cc2/C1=C/C(=O)c1ccccc1	-	.	11.3	.	.	-	-	16.6
CCOC(=O)c1cnc2cc3c(cn2c1=O)CCCC3	-	-	8.2	-	-	-	98	34
O=C(/C=C(\Nc1cccc(F)c1)c1ccccc1)c1ccccc1	-	.	.	.	.	-	.	.
CCc1ccc(C(=O)NCC2(c3ccccc3)CCOCC2)o1	-	.	7.8	.	.	-	95	25
Cc1nc2c(-c3ccccc3)cnn2c(N2CCOCC2)c1C	-	-	8.3	-	-	-	127	44
Cc1cccc(NC(=O)NC2CCCCCCC2)c1	-	-	7.6	-	.	-	102	36
CCc1sc(C(=O)Nc2ccc3c(c2)OCCO3)cc1Br	-	-	8.0	-	-	-	111	41
N#Cc1c(N)nc2c(c1-c1ccccc1)CCC2	-	-	8.2	-	-	-	62.0	35.4
CCc1nc2ccc(C(=O)NCCN3CCNC3=O)cn2c1N(C)Cc1ccc(OC)cc1	-	.	14	.	.	-	22	-
O=C(Nc1ccccc1NC(=O)c1csnn1)c1csnn1	-	-	-	-	-	-	.	.
Cc1ccc(NC(=S)Nc2ccc(-c3nnc4n3CCCCC4)cc2)cc1C	-	.	.	.	.	-	.	.
C=CCOc1ccc2nc(NC(=O)OC)[nH]c2c1	-	-	7.7	-	-	-	-	41
CCOC(=O)CSc1nc(N)c(C#N)cc1C#N	-	-	11	-	-	-	52	30
O=C(NCC1CCCO1)c1cc(-c2ccccc2)on1 (stereo not drawn)	-	-	24	-	-	-	157	91
CCOC(=O)c1cc2c(=O)n3ccccc3nc2n(CCOC)c1=NC(=O)C(C)(C)C	-	-	10	-	-	-	92	35
O=[N+]([O-])c1ccc(CN2[C@H](COCc3ccccc3)C=CS2(=O)=O)cc1	-	.	.	.	.	-	.	.
COc1ccc(C2CC(c3c(O)cc(C)oc3=O)=NCCS2)c(OC)c1 (stereo not drawn)	.	-	-	-	.	.	.	.
CCOC(=O)N(C)[C@H]1C[C@H]2c3[nH]c4c(-c5cccc(C)c5)cccc4c3CCN2C[C@H]1[C@H](C)O	-	.	.	.	.	.	.	.
CCc1nc2ccc(C(=O)NCCOc3ccc(OC)cc3)cn2c1N(CC)Cc1ccc(OC)c(OC)c1	-	.	8.4	.	.	-	-	-
CC(=O)N1CCN(c2ccc(N3CCN(C(C)=O)[C@@H](C)C3)c(C)c2)[C@@H](C)C1	-	.	.	.	.	-	.	.
CCS(=O)(=O)N1Cc2ccccc2CC1C(=O)Nc1nc(C)cs1 (stereo not drawn)	-	-	7.9	-	-	-	79.5	33.0
OC[C@@H]1CC[C@@H]2O[C@H](CCc3ccc(-c4ccc(F)cc4)cc3)[C@@H](n3cc(C4CC4)nn3)C[C@@H]2O1	-	.	.	.	.	.	.	.
CN1CCSc2ccc(C(=O)Nc3ccc(Cl)cc3)cc21	-	-	7.8	-	-	-	120	45
COC(=O)C1=C(C(=O)OC)[C@]2([C@@H]3CC=CCN[C@@H](Cc4ccccc4)C(=O)N3Cc3ccccc3)C=C[C@H]1O2	-	.	9.1	.	.	-	-	-
SMILES	SMARCA2 activ	AI-2 QS mod	FXN GAA850 act	HSP90 inh	HSF1 inh	PG9 Ab binder	GAA30 FXN cntr	GAA850 confirm
COc1ccc(Nc2cc(Nc3cccc(OC)c3)ncn2)cc1	-	-	7.8	-	-	-	85	26
Cc1ccc(C(=O)C2=C(O)C(=O)N(Cc3cccnc3)C2c2ccc(N(C)C)cc2)o1 (stereo not drawn)	-	-	-	-	-	-	.	.
CC[C@@]12C(=O)N(c3ccccc3)C(=O)N1[C@H](c1ccc(OC)cc1)[C@@H]1C(=O)N(C(C)(C)C)C(=O)[C@@H]12	-	-	11.3	.	-	-	34.9	14.1
COc1ccc(-c2cn3ccccc3n2)cc1OC	-	-	7.9	-	-	-	146	44
Cc1ccc(C2NS(=O)(=O)N=C2N)cc1 (stereo not drawn)	-	-	-	-	-	-	.	.
Cc1cccc(Cn2cc(COC(=O)NCCc3ccccc3)nn2)c1	-	.	.	.	.	.	.	.
Cc1cccnc1N=O	-	.	.	.	.	-	.	.
COCCCNc1nc2c(-c3ccc(C)cc3)nnn2c2ccccc12	-	-	7.7	-	-	-	92.4	39.4
CCCCN1CCN(C2=Nc3ccccc3Sc3ccccc32)CC1	-	.	.	.	.	.	.	.
CC(/C=C/c1ccco1)=N/NC(=O)Cc1cccs1	-	-	8.2	-	-	-	37	18
N/C(Cc1cccs1)=N\OC(=O)COc1ccc(Br)cc1Cl	-	-	-	-	-	-	.	.
O=C(CSc1nnc(COc2ccccc2)n1-c1ccc(Cl)cc1)Nc1ccc2c(c1)OCCO2	-	.	.	.	.	.	.	.
O=C(NC1CCCC1)C(c1ccncc1)N(Cc1cccs1)C(=O)c1csnn1 (stereo not drawn)	-	-	-	-	-	-	.	.
CC(C)OC(=O)CSc1nc(N)c(C#N)cc1C#N	-	-	8.4	-	-	-	64	29
Cc1ccc2c(c1)N(Cc1cccc(Cl)c1)C(=O)c1cccnc1O2	-	-	-	-	-	-	.	.
COc1cc2c(cc1OC)-c1cc(Nc3ccccc3C)nc(=O)n1CC2	-	-	-	-	-	-	.	.
Cn1/c(=N\NC(=O)c2ccccc2Cl)sc2ccccc21	-	-	8.1	-	-	-	104	27
